This is part of a sample that, as a whole, favours compounds with a hit. Of some 83,000 tested, about 20% had one in any assay.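 Plates (96-well) were seeded with cells, treated with compound at one concentration, and incubated for 48 hours before percent growth was determined.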 Values without a mark were called inactive. The source made the active and inactive calls. Rule for the calls: active = growth percent below 10; inactive = the rest.

Among the test systems are HCT-15 colon; HT29 colon; SNB-75 CNS; U251 CNS; PC-3 prostate; SK-MEL-5 melanoma; UACC-62 melanoma; LOX IMVI melanoma; SK-MEL-28 melanoma; SK-MEL-2 melanoma; EKVX NSCLC; SN12C renal; UO-31 renal; TK-10 renal; ACHN renal; CAKI-1 renal; A498 renal; CCRF-CEM leukemia; MOLT-4 leukemia.
What all share (assay): NCI-60 one-dose screen, 48 h (100 = growth as untreated, 0 = no growth, -100 = all killed)
What all share (details): 10 µM unless noted

In the case of `COc1ccc(/C=C/c2nc(Nc3ccc(S(=O)(=O)NC(C)=O)cc3)c3ccccc3n2)cc1`, the growth in the assay on HCT-15 colon is 55.2%; with HT29 colon, 67.2%; with SNB-75 CNS it was 97.7%; with U251 CNS, 74.8%; in the assay with PC-3 prostate, 79.3%; with SK-MEL-5 melanoma, 77.1%. The growth in the assay on UACC-62 melanoma is 25.6%; with LOX IMVI melanoma, 38.3%; in the assay with SK-MEL-28 melanoma, 96.1%; in the assay on SK-MEL-2 melanoma, 99%; in the assay with EKVX NSCLC, 81.6%; in the assay on SN12C renal, 86.7%. In addition, the growth with UO-31 renal was 80.6%; with TK-10 renal, 92%; with ACHN renal it was 68.6%; in the assay on CAKI-1 renal, 59.6%; in the assay on A498 renal, 9.58% (active); in the assay with CCRF-CEM leukemia, 81.7%. The growth in the assay on MOLT-4 leukemia was 79.3%.

With `CCOC(=O)[C@@H](C)C[C@H](Cc1ccccc1)NC(=O)c1csc([C@@H](C[C@H](C(C)C)N(C)C(=O)[C@@H](NC(=O)[C@H]2C[C@H](O[Si](C)(C)C(C)(C)C)CCN2C)C(C)C)OC(C)=O)n1`, the growth with HCT-15 colon was -6.05% [9.25 µM] (active); in the assay on HT29 colon, -71.7% [9.25 µM] (active); in the assay on SNB-75 CNS it was 7.94% [9.25 µM] (active); in the assay with U251 CNS, -17.3% [9.25 µM] (active); with PC-3 prostate, 6.78% [9.25 µM] (active); in the assay on SK-MEL-5 melanoma, -14.5% [9.25 µM] (active). Moreover, the growth with UACC-62 melanoma is 4.13% [9.25 µM] (active); in the assay on LOX IMVI melanoma, 4.27% [9.25 µM] (active); in the assay on SK-MEL-28 melanoma it was 24.2% [9.25 µM]; with SK-MEL-2 melanoma it was -21.2% [9.25 µM] (active); with EKVX NSCLC it was 24.1% [9.25 µM]; in the assay on SN12C renal it was 3.13% [9.25 µM] (active). The growth in the assay with UO-31 renal was 8.06% [9.25 µM] (active); with ACHN renal it was 5.74% [9.25 µM] (active); with CAKI-1 renal, 15.9% [9.25 µM]; in the assay with CCRF-CEM leukemia, 0.176% [9.25 µM] (active); with MOLT-4 leukemia it was 1.33% [9.25 µM] (active).

In the case of `CNC(=O)c1cccc(Cn2nc(C)c(NC(=O)c3ccc(COc4ccc(C(F)(F)F)cc4C)cc3)c2C)c1`, the growth was 55% in the assay on HCT-15 colon; 44.4% with HT29 colon; 82.2% in the assay with SNB-75 CNS; 44.4% in the assay on U251 CNS; 40.1% in the assay on PC-3 prostate; -16.8% (active) in the assay with SK-MEL-5 melanoma. The growth was 57% with UACC-62 melanoma; 58% in the assay on LOX IMVI melanoma; 63.9% in the assay on SK-MEL-28 melanoma; 48.9% in the assay with SK-MEL-2 melanoma; 34% in the assay on EKVX NSCLC; 56.6% with SN12C renal. The growth in the assay on ACHN renal was 47.2%; with CAKI-1 renal it was 47%; with CCRF-CEM leukemia, 54.4%; in the assay on MOLT-4 leukemia it was 18%.

In the case of `COC(=O)C1=C(C(=O)ON)C2C=CC1(C(Cc1ccccc1)Nc1ccccc1)O2` (stereo unspecified), the growth with HCT-15 colon is -53.8% (active); with HT29 colon, 37.9%; with SNB-75 CNS it was 106%; in the assay with U251 CNS, 94.6%; in the assay on PC-3 prostate it was 100%; in the assay on SK-MEL-5 melanoma, 104%. Moreover, the growth was 89.9% in the assay on UACC-62 melanoma; 75.8% in the assay on LOX IMVI melanoma; 65.4% with SK-MEL-28 melanoma; 86.7% in the assay on SK-MEL-2 melanoma; 91.9% in the assay with EKVX NSCLC; 87.4% in the assay with SN12C renal. The growth in the assay with UO-31 renal is 16.9%; in the assay on TK-10 renal, -63.7% (active); in the assay on ACHN renal, -99.7% (active); in the assay with CAKI-1 renal, 57.3%; in the assay on CCRF-CEM leukemia, -7.87% (active); with MOLT-4 leukemia, 12.9%.

Turning to `CN(C)CCn1c2ccc(Br)cc2c2nc3ccccc3nc21`, the growth in the assay on HCT-15 colon was 20.2%; with HT29 colon it was 16.9%; in the assay on SNB-75 CNS, 42.3%; in the assay with U251 CNS it was 32.2%; in the assay on PC-3 prostate it was 34%; with SK-MEL-5 melanoma, 46.8%. Also, the growth with UACC-62 melanoma is 57.1%; in the assay with LOX IMVI melanoma it was 14.8%; in the assay with SK-MEL-28 melanoma, 84.8%; with SK-MEL-2 melanoma, 41.8%; with EKVX NSCLC, 41.6%; in the assay on SN12C renal it was 26.5%. Moreover, the growth was 11% in the assay with UO-31 renal; 62.4% with TK-10 renal; 9.3% (active) in the assay on ACHN renal; 13.8% with CAKI-1 renal; 28.4% in the assay on CCRF-CEM leukemia; 13.7% in the assay on MOLT-4 leukemia.

`COc1cccc(C(=O)NNc2nc(Cl)nc(N3CCN(C(c4ccccc4)c4ccccc4)CC3)n2)c1`: the growth in the assay on HCT-15 colon was 13.3%; with HT29 colon, 20.3%; in the assay with SNB-75 CNS, 89.3%; with U251 CNS it was 100%; in the assay with PC-3 prostate, 34.3%; with SK-MEL-5 melanoma, 91.2%. The growth in the assay on UACC-62 melanoma was 76.5%; in the assay on LOX IMVI melanoma, 2.99% (active); in the assay on SK-MEL-28 melanoma, 89.1%; with SK-MEL-2 melanoma, 79.1%; in the assay with EKVX NSCLC it was 89.6%; in the assay on SN12C renal, 70.9%. Further, the growth with TK-10 renal was 97.8%; with ACHN renal, 54.6%; with CAKI-1 renal, 68.7%; in the assay with CCRF-CEM leukemia, -5.32% (active); in the assay on MOLT-4 leukemia, 4.48% (active).

`COc1ccc2c(c1)oc1c(C)c3c(c(C)c12)C(=O)N(N)C3=O`: the growth with HCT-15 colon was 41.9%; in the assay on HT29 colon, 6.15% (active); in the assay with SNB-75 CNS, -55.9% (active); in the assay on U251 CNS it was 13.6%; in the assay with PC-3 prostate, 54.1%; in the assay with SK-MEL-5 melanoma, 4.46% (active). Also, the growth with UACC-62 melanoma is 43.6%; with LOX IMVI melanoma, 43.4%; in the assay on SK-MEL-28 melanoma, 51%; in the assay on SK-MEL-2 melanoma it was 93%; with EKVX NSCLC, 49.1%; in the assay with SN12C renal it was 38.7%. Also, the growth is -45.8% (active) with UO-31 renal; -4.02% (active) in the assay on TK-10 renal; -23.7% (active) with ACHN renal; 34.2% with CAKI-1 renal; 55.8% with CCRF-CEM leukemia; 17.4% in the assay on MOLT-4 leukemia.

Regarding `Cc1cc(C(=O)/C=C/c2ccc[nH]2)ccc1-n1ccc(C(F)(F)F)n1`, the growth is 84.1% in the assay with HCT-15 colon; 89.9% in the assay with HT29 colon; 63.2% with SNB-75 CNS; 25.9% in the assay with U251 CNS; 6.59% (active) with PC-3 prostate; 98.2% in the assay on SK-MEL-5 melanoma. Also, the growth is 90.8% in the assay on LOX IMVI melanoma; 100% in the assay on SK-MEL-28 melanoma; 96.5% with SK-MEL-2 melanoma; 87.4% in the assay on EKVX NSCLC; 63.4% in the assay on SN12C renal; -92.1% (active) with UO-31 renal. For the same compound, the growth was 95.6% with TK-10 renal; 98.9% with ACHN renal; 83.8% in the assay on CAKI-1 renal; 13.1% in the assay with CCRF-CEM leukemia; 70.6% in the assay with MOLT-4 leukemia.

For the compound `O=C(Nc1ccc(-c2ccc3c(c2)NC(=O)/C3=C\c2ccc[nH]2)cc1)NC1CC1`, the growth in the assay with HCT-15 colon was 88.3%; with HT29 colon, 88%; in the assay on SNB-75 CNS it was 89.8%; in the assay on U251 CNS, 75%; in the assay on SK-MEL-5 melanoma, 94%; in the assay with UACC-62 melanoma, 97.7%. Further, the growth was 89.3% in the assay with LOX IMVI melanoma; 111% with SK-MEL-28 melanoma; 112% in the assay with SK-MEL-2 melanoma; 47.5% with EKVX NSCLC; 101% in the assay on SN12C renal; 88.2% with UO-31 renal. Besides, the growth with TK-10 renal is 108%; with ACHN renal, 101%; in the assay on CCRF-CEM leukemia it was 86.1%; with MOLT-4 leukemia it was 94.2%.
